The target in this experiment is Glucose transporter (Leishmania mexicana) (UniProt O61059). The experiment in a line: ST_JUDE_LEISH: Cytotoxicity at 2uM final concentration against transgenic Leishmania Mexicana promastigotes LmGT2 that are glucose transport deficient and complemented with the L. Mexicana glucose transporter 2. Activity is measured by DNA content using SYBR green in vitro. Format: functional.
The term inhibition denotes the change of the read-out against control, counted positive when it falls. On to `OC(CNCc1ccccc1OCc1ccccc1)c1cccc(Br)c1` (stereo not given), for which the inhibition was 2.24%.

Regarding `Cc1cccc2nc(-c3cccc(-c4ccc(NC(=O)NCc5ccccc5)cc4)c3)[nH]c12`, the inhibition came to 1.31%.

`Cc1ccccc1CNc1ccc2nc(N)nc(N)c2c1`: the inhibition is -0.21%.

Take `Cc1ccc(S(=O)(=O)n2nccc2-c2c(-c3ccc(Cl)cc3)noc2C)cc1`: the inhibition is 2.23%.

On to `Brc1cccc(Nc2nccc(Nc3ccc(Oc4ccccc4)cc3)n2)c1`, for which the inhibition was -0.46%.

Consider `CC1(C)NC(N)=NC(=N)N1OCCCOc1cc(Cl)ccc1Cl`, for which the inhibition stood at 13.6%.

`O=C(NCc1ccc(F)cc1)c1ccc(N2CCN(c3ccncc3)CC2)cn1`: the inhibition came to 1.79%.

Consider `CCCNCc1ccc(-c2ccc(CN(CC3CCCO3)C(=O)COc3ccccc3Cl)cc2)nc1` (stereo not given), for which the inhibition stood at 2.71%.

Regarding `Cc1nc(Nc2ccc(F)cc2)nc(N2CCc3ccccc3C2C)c1CO` (stereo not given), the inhibition came out at 1.5%.

Regarding `N#Cc1cccc(CN2CCCN(Cc3cccc(C(=O)Nc4ccc(Cl)cc4)c3)CC2)c1`, the inhibition worked out at 0.64%.

As for `Cc1[nH]c(C)c([N+](=O)[O-])c(=O)c1-c1ccc(Oc2ccc(OC(F)(F)F)cc2)cc1`, the inhibition worked out at 1.41%.

As for `COc1ccc(NC(=O)Nc2ccc(C)c(-c3ccc(C(=O)Nc4ccncc4)cc3)c2)cc1`, the inhibition is 0.71%.

Consider `COc1ccc(NC(=O)Nc2ccc(Nc3nc(C)cc(N4CCCC4)n3)cc2)cc1`, for which the inhibition was found to be 1.68%.

`COc1ccc(CNCC(C)(C)c2nc(-c3ccc(Cl)c(O)c3)c(-c3ccncc3)[nH]2)cc1`: the inhibition is -2.74%.

Turning to `O=C(Cc1ccc(NC(=O)c2ccc(O)c(-c3ccc(Cl)c(Cl)c3)c2)cc1)NCCN1CCCCC1`, the inhibition was found to be 0.58%.

As for `COc1cc(C(=O)Nc2ccc3nc(N4CCN(C)CC4)cc(C)c3c2)cc(OC)c1OC`, the inhibition is -0.52%.

As to `Cc1cccc2nc(-c3cccc(-c4ccc(NC(=O)c5ccc(=O)[nH]n5)cc4)c3)[nH]c12`, the inhibition came to 1.44%.

For `CN1CCCC(CN2CCN(Cc3ccc(-c4cccc(-c5nc6ccccc6[nH]5)c4)cc3)CC2)C1` (stereo not given), the inhibition came to 3.47%.

As for `CCOC(=O)c1ccc(NC(=O)N(Cc2ccc(-c3ccc(CN4CCNCC4)cc3)cc2)Cc2cccnc2)cc1`, the inhibition was found to be 0.48%.

Take `COc1ccc(S(=O)(=O)N(c2cc(Br)cc3c2OCC3)S(=O)(=O)c2ccc(OC)c(N3CCN(C)CC3)c2)cc1N1CCN(C)CC1`: the inhibition is 0.55%.

As to `COc1cc2c(cc1O)[C@@H]1[C@H](O)[C@@H](O)C=C3CCN(C2)[C@H]31`, the inhibition worked out at 1.58%.

Take `COc1ccc(CCN(C)CCOc2ccc(NC(=O)c3cccc4c(=O)c5cc(SC)ccc5[nH]c34)cc2)cc1OC`: the inhibition amounted to 6.56%.

Regarding `CC(=O)c1ccc(NC(=O)C2c3ccccc3C(=O)N(CC(C)C)C2c2cccs2)cc1` (stereo not given), the inhibition worked out at 0.34%.

Turning to `CCOC(=O)c1ccc(NC(=O)Nc2cccc(-c3ccc(-c4nc5cccc(C)c5[nH]4)s3)c2)cc1`, the inhibition was determined as 2.18%.

`CCc1ccc(C2CCN(CCCCNC(=O)c3ccc(NC(=O)c4ccc(Cl)cc4)cc3)CC2)cc1`: the inhibition turned out to be 0.05%.

Consider `CNC(=O)c1cncc(/C=C/c2ccccc2S(N)(=O)=O)c1`, for which the inhibition is -0.59%.

Consider `O=C(NC1CCCCC1)N(Cc1cccc(-c2cccc(CNC3CCCC3)c2)c1)C1CCN(Cc2ccccc2)CC1`, for which the inhibition was 7.71%.

In the case of `Cc1cccc(CCNC(=O)c2cc(Br)cc(N3CCN(c4ccncc4)CC3)c2)c1`, the inhibition was 1.78%.

On to `CN(CC(=O)Nc1ccc(F)cc1)C(=O)c1ccc(-c2ccc(F)cc2)o1`, for which the inhibition was found to be 5.24%.

`COc1ccc(CN2CCCN(Cc3cccc(NC(=O)c4ccc5ccccc5c4)c3)CC2)cc1`: the inhibition stood at 6.07%.

For the compound `CCCCCCN1CCC(CNCc2cccc([N+](=O)[O-])c2)CC1`, the inhibition was 5.95%.

As to `COc1ccc2nc(-c3cc(-c4ccc(NC(=O)C(C)C)cc4)cnc3N)[nH]c2c1`, the inhibition was 12.9%.

As to `CCCCN(CCCC)Cc1cc(Nc2ccnc3cc(Cl)ccc23)ccc1O`, the inhibition stood at 4.18%.

In the case of `CC(C)c1ccc(NC(=O)c2cccc(CN3CCCN(Cc4cccc(O)c4)CC3)c2)cc1`, the inhibition was determined as 7.67%.

Regarding `Cc1ccc(C(=O)NC2CCN(CCNC(=O)Nc3cc(C)nc4ccccc34)CC2)cc1`, the inhibition was -1.45%.

Turning to `CC(CN1CCN(C)CC1)C(=O)Nc1ccc(-c2csc(-c3nc4ccccc4[nH]3)c2)cc1` (stereo not given), the inhibition turned out to be 5.51%.

Turning to `Cn1cncc1-c1ccc2c(-c3ccsc3)cnc(N)c2c1`, the inhibition was 6.81%.

For `Cc1cccc2nc(-c3ccc(-c4ccc(CNCc5ccccc5)cc4)cc3)[nH]c12`, the inhibition turned out to be 4.35%.

As to `O=C(Nc1ccc(-c2nc3ccccc3[nH]2)cc1)c1cccc(S(=O)(=O)N2CCCC2)c1`, the inhibition is 5.05%.

For `Cc1cccc(C(=O)Nc2ccnc(N(C)CCCN(C)Cc3cccc(O)c3)c2)c1`, the inhibition was -0.23%.

The record behind these values is ChEMBL document CHEMBL3433997, “St. Jude Leishmania screening dataset” (2016).
